Data published in the antibiotic and cytotoxicity screens of Wong et al. (2023).
In all, about 39,000 compounds went through this assay and about 3,300 (8.5%) were called active. This is one part of a sample in which actives are shown more often than they occur.

These compounds were tested on HepG2 (assay: cytotoxicity call (relative viability < 0.9)). Settings: 10 µM.

| Structure (SMILES) | cytotoxicity call |
| --- | --- |
| COc1cc2c(NC3CCN(C(C)C)CC3)nc(N3CCC(F)(F)CC3)nc2cc1OCCCN1CCCC1 | active |
| COc1ccc(CN(C)C[C@@H]2Oc3ccc(NC(=O)Cn4cnnn4)cc3CC(=O)N([C@H](C)CO)C[C@H]2C)cc1 | inactive |
| CN1CCN(C(=O)C[C@@H]2C=C[C@@H](NC(=O)Cc3ccccn3)[C@H](CO)O2)CC1 | inactive |
| O=C(C[C@@H]1C[C@@H]2c3cc(NS(=O)(=O)c4ccc(F)cc4)ccc3O[C@@H]2[C@H](CO)O1)NCC(F)(F)F | inactive |
| Cc1noc(C)c1NC(=O)Nc1ccc2c(c1)C(=O)N([C@@H](C)CO)C[C@H](C)[C@@H](CN(C)C(=O)Nc1ccccc1)OCCCC[C@H](C)O2 | inactive |
| CC(=O)N1[C@@H](CO)[C@H](c2ccccc2)[C@@H]1CNC(=O)CN1CCOCC1 | inactive |
| Cc1ccc(S(=O)(=O)Nc2ccc3c(c2)CC(=O)N([C@@H](C)CO)C[C@@H](C)[C@H](CN(C)Cc2ccc(Cl)c(Cl)c2)O3)cc1 | inactive |
| C[C@@H]1CN([C@H](C)CO)C(=O)Cc2cc(NC(=O)Nc3cccc4ccccc34)ccc2O[C@H]1CN(C)S(=O)(=O)c1ccc(Cl)cc1 | inactive |
| C[C@H]1CC/C=C\[C@H]2O[C@@]34C=CCN(Cn5nnc6ccccc65)C(=O)[C@H]3N(CCCCCCO)C(=O)[C@@H]4[C@@H]2C(=O)O1 | inactive |
| C[C@@H]1CN([C@@H](C)CO)S(=O)(=O)c2ccc(-c3cncnc3)cc2O[C@@H]1CN(C)C(=O)c1ccc2c(c1)OCO2 | inactive |
| C[C@@H]1CCCCO[C@@H](CN(C)Cc2ccc(Cl)c(Cl)c2)[C@H](C)CN([C@@H](C)CO)C(=O)c2cc(NC(=O)Nc3ccc4c(c3)OCO4)ccc2O1 | inactive |
| O=C(C[C@@H]1C[C@H]2c3cc(NC(=O)Nc4ccc(C(F)(F)F)cc4)ccc3O[C@H]2[C@H](CO)O1)NCCc1ccccc1 | inactive |
| C[C@H](CO)N1C[C@H](C)[C@H](CN(C)S(=O)(=O)c2ccc(F)cc2)Oc2ccc(NC(=O)C3CC3)cc2CC1=O | inactive |
| N[C@@H](Cn1ccc(=O)c(O)c1)C(=O)O | inactive |
| C[C@H](CO)N1C[C@H](C)[C@H](CN(C)S(=O)(=O)c2ccc(Cl)cc2)OCCCC[C@H](C)Oc2ccc(NC(=O)c3ccccc3)cc2C1=O | inactive |
| COc1cccc(S(=O)(=O)N(C)C[C@@H]2Oc3cc(C#CCN(C)C)ccc3S(=O)(=O)N([C@@H](C)CO)C[C@H]2C)c1 | inactive |
| C[C@@H]1CCCCO[C@H](CN(C)CC2CCCCC2)[C@@H](C)CN([C@H](C)CO)C(=O)c2cc(NC(=O)Nc3cccc4ccccc34)ccc2O1 | active |
| O=C(C[C@@H]1CC=CCC[C@@H](Cc2ccc(F)cc2)C(=O)OC[C@H](Cc2c[nH]c3ccccc23)NC1=O)N[C@@H](CO)Cc1ccccc1 | active |
| COc1ccc(CN(C)C[C@H]2OCCCC[C@H](C)Oc3ccc(NC(=O)Cc4ccccc4)cc3C(=O)N([C@H](C)CO)C[C@H]2C)cc1 | inactive |
| C[C@H](O)C#Cc1ccc2c(c1)O[C@@H](CN(C)C(=O)C1CCCCC1)[C@@H](C)CN([C@@H](C)CO)S2(=O)=O | inactive |
| O=C(CCCCCCC(=O)Nc1ccc([C@H]2C[C@H](c3ccccc3)O[C@H](c3cccc(Oc4ccccc4)c3)O2)cc1)NO | inactive |

| Structure (SMILES) | cytotoxicity call |
| --- | --- |
| C[C@@H]1CN([C@@H](C)CO)C(=O)Cc2cc(NC(=O)CCC(F)(F)F)ccc2O[C@H]1CN(C)Cc1ccc(C(=O)Nc2ccccc2N)cc1 | inactive |
| Cc1ccc(S(=O)(=O)Nc2ccc3c(c2)C(=O)N([C@H](C)CO)C[C@@H](C)[C@@H](CN(C)Cc2ccc(Cl)c(Cl)c2)O3)cc1 | active |
| C[C@H](CO)N1C[C@H](C)[C@H](CN(C)CC2CCCCC2)Oc2ccc(NC(=O)Nc3ccc(F)cc3)cc2CC1=O | active |
| COCCNC(=O)c1ccc(N2C[C@H]3C[C@@H](C2)c2cccc(=O)n2C3)c(NC(=O)c2ccc(OC)cc2)c1 | inactive |
| C[C@H](CO)N1C[C@H](C)[C@H](CN(C)S(=O)(=O)c2ccccc2)OCCCC[C@H](C)Oc2ccc(NC(=O)Nc3cccc4ccccc34)cc2C1=O | inactive |
| C[C@H]1CN([C@@H](C)CO)C(=O)c2cc(NC(=O)CCN3CCOCC3)ccc2O[C@H]1CN(C)Cc1ccccc1 | inactive |
| C[C@@H]1CN([C@H](C)CO)C(=O)c2cc(NC(=O)CCCN(C)C)ccc2O[C@@H](C)CCCCO[C@@H]1CN(C)Cc1ccc(C(F)(F)F)cc1 | inactive |
| CCS(=O)(=O)Nc1ccc2c(c1)C(=O)N(C)[C@H]1CC[C@H](CC(=O)NCc3ccc(OC)cc3)O[C@@H]1CO2 | inactive |
| CCCN(C)C[C@@H]1OCCCC[C@@H](C)Oc2ccc(NC(=O)Nc3ccc(F)cc3)cc2C(=O)N([C@H](C)CO)C[C@H]1C | inactive |
| O=C(OC1Cc2c(O)cc(O)cc2OC1c1cc(O)c(=O)c2c(O)c(O)cc(C3Oc4cc(O)cc(O)c4CC3O)c2c1)c1cc(O)c(O)c(O)c1 (stereo not drawn) | inactive |
| C[C@@H]1CN([C@H](C)CO)C(=O)c2cc(NS(=O)(=O)c3ccc(F)cc3)ccc2O[C@H]1CN(C)Cc1ccc(Oc2ccccc2)cc1 | inactive |
| C[C@@H]1CN([C@@H](C)CO)C(=O)Cc2cc(NS(=O)(=O)c3ccccc3)ccc2O[C@H]1CN(C)Cc1ccc(Cl)c(Cl)c1 | active |
| C[C@@H]1CN([C@@H](C)CO)C(=O)c2cccc(NC(=O)c3nc4ccccc4s3)c2O[C@@H]1CN(C)Cc1ccc(C(=O)Nc2ccccc2N)cc1 | active |
| C[C@H]1CN([C@@H](C)CO)C(=O)c2cccc(NC(=O)Nc3ccc(C(F)(F)F)cc3)c2O[C@@H]1CN(C)C(=O)Nc1ccc(F)cc1 | inactive |
| C[C@@H]1CN([C@H](C)CO)C(=O)c2cc(NC(=O)C3CCCCC3)ccc2O[C@@H](C)CCCCO[C@H]1CN(C)Cc1ccc(C(F)(F)F)cc1 | inactive |
| C[C@@H]1CN([C@@H](C)CO)C(=O)c2cc(NC(=O)Nc3ccc(C(F)(F)F)cc3)ccc2O[C@@H]1CN(C)C(=O)Nc1ccccc1 | inactive |
| CC(C)NC(=O)Nc1ccc2c(c1)C(=O)N([C@H](C)CO)C[C@@H](C)[C@H](CN(C)CC1CCCCC1)OCCCC[C@H](C)O2 | inactive |
| N[C@H]1CC[C@H](CCn2cc(C3CCCCC3)nn2)O[C@@H]1CO | inactive |
| C[C@@H]1CN([C@H](C)CO)C(=O)c2cc(NC(=O)Nc3ccc(F)cc3)ccc2O[C@@H](C)CCCCO[C@@H]1CN(C)C(=O)C1CCCCC1 | inactive |
| C[C@@H]1CCCCO[C@@H](CN(C)S(=O)(=O)c2ccc(Cl)cc2)[C@@H](C)CN([C@H](C)CO)C(=O)c2cc(NC(=O)Nc3ccccc3)ccc2O1 | inactive |
| COc1ccc(NC(=O)Nc2ccc3c(c2)C(=O)N([C@H](C)CO)C[C@H](C)[C@@H](CN(C)CC2CC2)OCCCC[C@@H](C)O3)cc1 | inactive |

| Structure (SMILES) | cytotoxicity call |
| --- | --- |
| CC(C)NC(=O)Nc1ccc2c(c1)C(=O)N([C@@H](C)CO)C[C@H](C)[C@@H](CN(C)Cc1ccc(C(=O)O)cc1)O2 | inactive |
| CC(C)NC(=O)Nc1ccc2c(c1)CC(=O)N([C@@H](C)CO)C[C@H](C)[C@@H](CN(C)S(=O)(=O)c1ccccc1)O2 | inactive |
| COCC(=O)N(C)C[C@@H]1Oc2cc(C#C[C@H](C)O)ccc2S(=O)(=O)N([C@@H](C)CO)C[C@@H]1C | inactive |
| C[C@H]1CN([C@@H](C)CO)C(=O)Cc2cc(NS(=O)(=O)c3ccc(Cl)cc3)ccc2O[C@@H]1CN(C)Cc1ccc(Cl)c(Cl)c1 | inactive |
| CCCC(=O)Nc1ccc2c(c1)OC[C@@H](C)N(S(=O)(=O)c1cn(C)cn1)C[C@@H](C)[C@H](OC)CN(C)C2=O | inactive |
| CN(CCOc1ccc(CC2SC(=O)NC2=O)cc1)c1ccccn1.O=C(O)C=CC(=O)O (stereo not drawn) | active |
| C[C@@H]1CN([C@@H](C)CO)C(=O)c2cccc(NC(=O)CCCCCC(=O)Nc3ccccc3N)c2O[C@@H]1CN(C)CC1CCCCC1 | active |
| C[C@H]1CCCCO[C@@H](CN(C)C(=O)CCC(F)(F)F)[C@@H](C)CN([C@@H](C)CO)C(=O)c2cc(NS(=O)(=O)c3ccc(F)cc3)ccc2O1 | inactive |
| C[C@H](CO)N1C[C@H](C)[C@H](CN(C)S(=O)(=O)c2ccc(F)cc2)OCCCC[C@H](C)Oc2ccc(NC(=O)CCC(F)(F)F)cc2C1=O | inactive |
| Cc1ccc(S[C@]2(C(=O)NC3CC3)CC(=O)N(C3CCCCC3)[C@@H]2c2ccc(CO)cc2I)cc1 | inactive |
| CN(C)CCCN1c2ccccc2CCc2ccccc21.Cl | active |
| C[C@@H]1CN([C@H](C)CO)C(=O)c2cc(NC(=O)Cc3ccccc3)ccc2O[C@H]1CN(C)S(=O)(=O)c1ccccc1 | inactive |
| CCCCC(=O)c1ccc(O)cc1 | inactive |
| C[C@@H]1[C@@H]([Si](C)(C)F)[C@H](CC(=O)N(CCO)Cc2ccccc2)O[C@@]12C(=O)N(c1ccccc1)c1ccccc12 | active |
| O=C(CN1CCOCC1)N[C@@H]1CC[C@H](CCn2cc(C3CC3)nn2)O[C@@H]1CO | inactive |
| Cc1cccc(C)c1OCC(C)N.Cl (stereo not drawn) | active |
| O=C(C[C@@H]1C[C@H]2c3cc(NS(=O)(=O)c4ccc(F)cc4)ccc3O[C@H]2[C@@H](CO)O1)N1CCOCC1 | inactive |
| C[C@@H]1CN([C@H](C)CO)C(=O)c2cccc(NS(=O)(=O)c3cccs3)c2O[C@H]1CN(C)S(=O)(=O)c1ccccc1 | inactive |
| C[C@@H]1CN([C@@H](C)CO)C(=O)Cc2cc(NC(=O)Nc3ccc4c(c3)OCO4)ccc2O[C@H]1CN(C)S(C)(=O)=O | inactive |
| COc1ccc(NC(=O)Nc2ccc3c(c2)CC(=O)N([C@H](C)CO)C[C@H](C)[C@@H](CN(C)Cc2ccc(C(F)(F)F)cc2)O3)cc1 | inactive |
| CNC(=O)c1c(O)c2ccccc2n(C)c1=O | active |
